The values below come from PubChem BioAssay (NCI).

Test systems include SR leukemia; RPMI-8226 leukemia; OVCAR-8 ovarian; OVCAR-5 ovarian; OVCAR-4 ovarian; SK-OV-3 ovarian; IGROV1 ovarian; OVCAR-3 ovarian; HS 578T breast; T-47D breast; BT-549 breast; MDA-MB-435 melanoma; SW-620 colon; MCF7 breast; HCT-116 colon; HCC-2998 colon; KM12 colon; NCI/ADR-RES ovarian.
Test in all cases: NCI-60 one-dose screen, 48 h (100 = growth as untreated, 0 = no growth, -100 = all killed)
Common to all, as to settings: 10 µM unless noted

This is part of a sample that, as a whole, favours compounds with a hit. Of some 83,000 tested, about 20% had one in any assay.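 Single-dose data. Exposure time 48 hours. Values below 10 considered active.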 A number with no mark means an inactive call. Active and inactive are the calls of the source.

In the case of `Cc1ccc(OCCOCCOCCOc2ccc(C)n(O)c2=S)c(=S)n1O`, the growth is 25.6% with SR leukemia; 31.2% in the experiment on RPMI-8226 leukemia; 39.3% with OVCAR-8 ovarian; 38.5% in the experiment on OVCAR-5 ovarian; 20.5% with OVCAR-4 ovarian; 64.9% in the experiment with SK-OV-3 ovarian. The growth with IGROV1 ovarian is 72%; in the experiment with OVCAR-3 ovarian it was 15.9%; in the experiment on HS 578T breast, 56.3%; with T-47D breast, 14%; in the experiment with BT-549 breast it was 50.4%; with MDA-MB-435 melanoma it was 56.3%. Further, the growth with SW-620 colon is 24.5%; in the experiment with MCF7 breast, 20.3%; with HCT-116 colon, 9.46% (active); in the experiment on HCC-2998 colon, 57.9%; in the experiment on KM12 colon, 30.8%.
For the compound `C=C1C(=O)O[C@H]2[C@H]1CC/C(COC(=O)/C=C\C(=O)NCc1ccc(Cn3c(=O)sn(CCCCl)c3=O)cc1)=C\CC[C@@]1(C)O[C@@H]21`, the growth with SR leukemia is 66.5%; in the experiment with RPMI-8226 leukemia, 44.9%; in the experiment on OVCAR-8 ovarian it was 79.9%; in the experiment with OVCAR-5 ovarian, 82.2%; in the experiment with OVCAR-4 ovarian, 74.9%; with SK-OV-3 ovarian, 97.4%. Besides, the growth is 58.6% in the experiment on IGROV1 ovarian; 37.4% in the experiment on OVCAR-3 ovarian; 88.8% in the experiment with HS 578T breast; 88.2% in the experiment with BT-549 breast; 52.8% in the experiment on MDA-MB-435 melanoma; 22.1% with SW-620 colon. Moreover, the growth with MCF7 breast is 41.8%; in the experiment with HCT-116 colon it was 26.6%; with HCC-2998 colon, 100%; with KM12 colon it was 99.4%.
Take `CCOC(=O)C1=C(CCl)N(C)C(=O)NC1c1ccc2c(c1)OCO2` (stereo unspecified): the growth was 19.8% with SR leukemia; 12.3% in the experiment on RPMI-8226 leukemia; 44.9% in the experiment with OVCAR-8 ovarian; 76.9% in the experiment on OVCAR-5 ovarian; 55.9% in the experiment with OVCAR-4 ovarian; 74.6% in the experiment on IGROV1 ovarian. The growth was 25.2% with OVCAR-3 ovarian; 50% in the experiment with HS 578T breast; 72% in the experiment with NCI/ADR-RES ovarian; 35.6% in the experiment on T-47D breast; 37.8% in the experiment on BT-549 breast; 26.6% with MDA-MB-435 melanoma. The growth in the experiment on SW-620 colon was 8.16% (active); in the experiment on MCF7 breast, 51.8%; in the experiment with HCT-116 colon it was 19.1%; in the experiment with HCC-2998 colon, 94.6%; in the experiment on KM12 colon it was 73.1%.
`COC12C=C/C(=C(/C(=O)OCCSc3ccnn3C)C(=O)CCCCCCCCC3(OC)C=C/C(=C(/C(=O)OCCSc4ccnn4C)C(=O)CCCCCCCC1)O3)O2`: the growth with SR leukemia is -7.77% (active); with RPMI-8226 leukemia, -8.92% (active); in the experiment on OVCAR-8 ovarian, 17.3%; with OVCAR-5 ovarian it was 37%; in the experiment on OVCAR-4 ovarian it was 20.4%; in the experiment with SK-OV-3 ovarian, 75.1%. Further, the growth was -3.71% (active) in the experiment on IGROV1 ovarian; 5.79% (active) in the experiment with OVCAR-3 ovarian; 39.4% in the experiment with HS 578T breast; 33.2% in the experiment on T-47D breast; -22.7% (active) with BT-549 breast; -3.93% (active) in the experiment with MDA-MB-435 melanoma. Moreover, the growth is 18.5% in the experiment with SW-620 colon; 14.7% in the experiment on MCF7 breast; -38.5% (active) with HCT-116 colon; -86.1% (active) in the experiment with HCC-2998 colon; -57.6% (active) in the experiment with KM12 colon.
On to `O=C(/C=C/c1ccccc1)c1ccc(-n2cc(CN3CCN(c4cc5c(cc4F)c(=O)c(C(=O)O)cn5C4CC4)CC3)nn2)cc1`, for which the growth was 24.1% with SR leukemia; -0.509% (active) with RPMI-8226 leukemia; 62% in the experiment on OVCAR-8 ovarian; 92.2% with OVCAR-5 ovarian; 89.7% in the experiment on OVCAR-4 ovarian; 84% in the experiment with IGROV1 ovarian. Further, the growth was 91.5% with OVCAR-3 ovarian; 67.4% with HS 578T breast; 87% in the experiment on NCI/ADR-RES ovarian; 92.9% in the experiment with T-47D breast; 76.7% in the experiment with BT-549 breast; 79.5% in the experiment with MDA-MB-435 melanoma. Moreover, the growth with SW-620 colon was 83.7%; in the experiment on MCF7 breast it was 58.2%; with HCT-116 colon it was 6.95% (active); in the experiment on HCC-2998 colon, 88.3%; in the experiment on KM12 colon it was 73.7%.
Take `Fc1cc2[nH]ncc2c2c3c(c(-c4cn[nH]c4C(F)(F)F)nc12)CCCC3`: the growth with SR leukemia was -30.2% (active); with RPMI-8226 leukemia it was 8.27% (active); in the experiment on OVCAR-8 ovarian, 6.94% (active); with OVCAR-5 ovarian, 4.77% (active); in the experiment with OVCAR-4 ovarian, 24.1%; with SK-OV-3 ovarian, -24.5% (active). Further, the growth in the experiment on IGROV1 ovarian is 0.245% (active); in the experiment with OVCAR-3 ovarian it was -11.3% (active); in the experiment on HS 578T breast it was -18.4% (active); in the experiment with T-47D breast, -16.2% (active); in the experiment with BT-549 breast, -64.2% (active); with MDA-MB-435 melanoma, 26.2%. The growth is 4.23% (active) in the experiment with SW-620 colon; 2.27% (active) with MCF7 breast; 1.05% (active) in the experiment on HCT-116 colon; -14.2% (active) in the experiment with HCC-2998 colon; 9.4% (active) in the experiment on KM12 colon.
In the case of `Nc1c(C(=O)Nc2cccc3ncccc23)sc2nc3c(cc12)CN(Cc1ccccc1)CC3`, the growth was 33.9% in the experiment with SR leukemia; 58.4% in the experiment with RPMI-8226 leukemia; 83% in the experiment on OVCAR-8 ovarian; 88.8% in the experiment on OVCAR-5 ovarian; 71.5% with OVCAR-4 ovarian; 78.4% in the experiment on SK-OV-3 ovarian. In addition, the growth is 72.6% in the experiment on IGROV1 ovarian; 80.1% with OVCAR-3 ovarian; 76.9% with HS 578T breast; 41.3% in the experiment with T-47D breast; 71.5% in the experiment with BT-549 breast; 22.1% with MDA-MB-435 melanoma. Besides, the growth with SW-620 colon was 83.7%; in the experiment with MCF7 breast it was 53.1%; with HCT-116 colon it was 74.2%; in the experiment with HCC-2998 colon, 93.5%; with KM12 colon it was 86.7%.
In the case of `CC(C)Cc1nc(Nc2ccccc2)[nH]c(=O)c1C#N`, the growth with SR leukemia was 34.2%; in the experiment with RPMI-8226 leukemia it was 25.1%; in the experiment with OVCAR-8 ovarian, 64.4%; in the experiment with OVCAR-5 ovarian, 84.9%; in the experiment with OVCAR-4 ovarian, 36.8%; in the experiment with SK-OV-3 ovarian, 60%. The growth in the experiment with IGROV1 ovarian is 71.4%; in the experiment on OVCAR-3 ovarian, 30.8%; in the experiment with HS 578T breast, 36.2%; in the experiment with T-47D breast, 40.8%; in the experiment on BT-549 breast, 39%; in the experiment with MDA-MB-435 melanoma it was 70.6%. The growth with SW-620 colon is 70.3%; in the experiment on MCF7 breast it was 53.4%; in the experiment with HCT-116 colon it was 54.7%; with HCC-2998 colon, 38.1%; in the experiment on KM12 colon it was 50.6%.
`COc1ccc2c(c1)C(C)Cc1c(ncnc1-n1cnc3cc(C)ccc31)N2C` (stereo unspecified): the growth in the experiment with SR leukemia is -0.883% (active); with RPMI-8226 leukemia it was 11.9%; with OVCAR-8 ovarian, 9.01% (active); in the experiment with OVCAR-5 ovarian, 78.1%; with OVCAR-4 ovarian, 58.2%; with SK-OV-3 ovarian, 19.8%. Also, the growth is 27.5% with IGROV1 ovarian; 6.09% (active) in the experiment on OVCAR-3 ovarian; 36.2% in the experiment on HS 578T breast; -3.64% (active) in the experiment on BT-549 breast; -17.5% (active) in the experiment with MDA-MB-435 melanoma; 25% in the experiment with SW-620 colon. Moreover, the growth in the experiment with MCF7 breast is 16.1%; in the experiment with HCT-116 colon, 6.84% (active); in the experiment with HCC-2998 colon, 10.7%; with KM12 colon it was 12.2%.
